# Results published in the supplement of paper PMC12350171.
# Structures can show the parent of a compound that is named as a salt. Unmarked numbers belong to inactive results.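 How the source made its calls: active = AUC significantly below DMSO controls by Student t-fit with adjusted P under 0.01; inactive = not significantly reduced.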
# Tested on: Haemophilus parainfluenzae
# Assay: growth AUC normalised to DMSO control (fraction of control); higher = less growth inhibition, active = hit call of the paper
# Details: 20 µM
# Method in brief: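 Hemin and NAD were added to the medium for Haemophilus parainfluenzae. All pathogens, after two anaerobic passages, were inoculated at a starting OD578 of 0.01 into pre-reduced mGAM plates with 20 μM compound and 1% DMSO under breathable seals, and OD578 was read hourly for 24 h in three biological replicates. AUC of each growth curve was obtained with the trapezoidal rule up to the exponential-to-stationary transition and normalised to DMSO controls from the same plate.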
row,SMILES,growth AUC normalised to DMSO control
1,COc1c(N2CCNC(C)C2)c(F)cc2c(=O)c(C(=O)O)cn(C3CC3)c12 (centres undefined) [Gatifloxacin],0.0535 (active)
2,CN(C)CCN(Cc1ccccc1)c1ccccn1 [Tripelennamine hydrochloride],1.01
3,CN1CCN(C(c2ccccc2)c2ccccc2)CC1 [Cyclizine hydrochloride],0.995
4,CC(=O)OCC(=O)[C@@]12OC(C)(C)O[C@@H]1C[C@H]1[C@@H]3C[C@H](F)C4=CC(=O)C=C[C@]4(C)[C@@]3(F)[C@@H](O)C[C@@]12C [Fluocinonide],0.999
5,CC(=C(CCO)SSCC1CCCO1)N(C=O)Cc1cnc(C)nc1N (stereo in doubt) [Fursultiamine hydrochloride],0.986
6,C[C@@H](c1ncncc1F)[C@](O)(Cn1cncn1)c1ccc(F)cc1F [Voriconazole],0.977
7,CC(COc1ccccc1)N(CCCl)Cc1ccccc1 (centres undefined) [Phenoxybenzamine hydrochloride],1.01
8,CC[N+](C)(CC)CCOC(=O)C1c2ccccc2Oc2ccccc21 [Methantheline bromide],1.04
9,Cn1c(=O)c2[nH]cnc2n(C)c1=O [Aminophylline],1.04
10,Nc1cc(-c2ccncc2)c[nH]c1=O [Amrinone],1.09
11,O=C1CC2(CCCC2)CC(=O)N1CCCCN1CCN(c2ncccn2)CC1 [Buspirone hydrochloride],1.09
12,Cc1cnc(NC(=O)C2=C(O)c3ccccc3S(=O)(=O)N2C)s1 [Meloxicam],0.968
13,CCN(CC)CCNC(=O)c1cc(Br)c(N)cc1OC [Bromopride],1.03
14,C#C[C@]1(O)CC[C@H]2[C@@H]3CCC4=CCCC[C@@H]4[C@H]3CC[C@@]21C [Lynestrenol],0.931
15,CCCCNC(=O)NS(=O)(=O)c1ccc(C)cc1 [Tolbutamide],0.99
16,"c1ccc(CNc2ncnc3nc[nH]c23)cc1 [Aminopurine, 6-benzyl]",1
17,CC(C)(C)NC(=O)[C@@H]1C[C@@H]2CCCC[C@@H]2CN1C[C@@H](O)[C@H](Cc1ccccc1)NC(=O)[C@H](CC(N)=O)NC(=O)c1ccc2ccccc2n1 [Saquinavir mesylate],1.63
18,Cc1ncc([N+](=O)[O-])n1CCO [Metronidazole],0.906
19,CCOC(=O)/C=C(C)/C=C/C=C(C)/C=C/c1c(C)cc(OC)c(C)c1C [Etretinate],1.03
20,CC(=O)Oc1ccc(C(c2ccc(OC(C)=O)cc2)c2ccccn2)cc1 [Bisacodyl],1.03

row,SMILES,growth AUC normalised to DMSO control
1,Clc1ccc(COC(Cn2ccnc2)c2ccc(Cl)cc2Cl)cc1 (centres undefined) [Econazole nitrate],1.09
2,C[C@@H]1C[C@H]2[C@@H]3C[C@H](F)C4=CC(=O)C=C[C@]4(C)[C@@]3(Cl)[C@@H](O)C[C@]2(C)[C@H]1C(=O)COC(=O)C(C)(C)C [Clocortolone pivalate],1.73
3,Nc1ccn([C@@H]2O[C@H](CO)[C@@H](O)[C@@H]2O)c(=O)n1 [Cytarabine],0.999
4,CC(=O)OC(C)C[N+](C)(C)C (centres undefined) [Methacholine chloride],0.979
5,OC(CCN1CCCC1)(c1ccccc1)C1CCCCC1 (centres undefined) [Procyclidine hydrochloride],0.962
6,CCOC(=O)NNc1nncc2ccccc12 [Todralazine hydrochloride],1.01
7,C[C@H](CCC(=O)O)[C@H]1CC[C@H]2[C@@H]3[C@H](O)C[C@@H]4C[C@H](O)CC[C@]4(C)[C@H]3CC[C@]12C [Chenodiol],0.95
8,COc1cc([C@@H]2c3cc4c(cc3[C@@H](O[C@@H]3O[C@@H]5CO[C@@H](C)O[C@H]5[C@H](O)[C@H]3O)[C@H]3COC(=O)[C@H]23)OCO4)cc(OC)c1O [Etoposide],1.03
9,O=S(=O)(O)CCS [Coenzyme M],1.06
10,C[C@H](O)C(=O)Nc1c(I)c(C(=O)NC(CO)CO)c(I)c(C(=O)NC(CO)CO)c1I [Iopamidol],1.07
11,CCOc1ccc2c(c1)C(C)=CC(C)(C)N2 [Ethoxyquin],0.94
12,CCN(CC)C(=O)N1CCN(C)CC1 [Diethylcarbamazine citrate],0.978
13,CC(C(=O)O)c1cccc(Oc2ccccc2)c1 (centres undefined) [Fenoprofen calcium salt dihydrate],0.945
14,COc1cc(N)c(Cl)cc1C(=O)NC1CCN(CCCOc2ccc(F)cc2)CC1OC (centres undefined) [Cisapride],1.03
15,CO[C@H]1/C=C/O[C@@]2(C)Oc3c(C)c(O)c4c(O)c(c(/C=N/N5CCN(C)CC5)c(O)c4c3C2=O)NC(=O)/C(C)=C\C=C\[C@H](C)[C@H](O)[C@@H](C)[C@@H](O)[C@@H](C)[C@H](OC(C)=O)[C@@H]1C [Rifampicin],0.0335 (active)
16,CCCC1C(=O)N2C(N(C)C)=Nc3ccc(C)cc3N2C1=O (centres undefined) [Azapropazone],0.968
17,CC(=O)OCC(=O)[C@@]12N=C(C)O[C@@H]1C[C@H]1[C@@H]3CCC4=CC(=O)C=C[C@]4(C)[C@H]3[C@@H](O)C[C@@]12C [Deflazacort],1.02
18,CC(=O)O[C@H]1C[C@@H]2CC[C@@H]3[C@H](CC[C@@]4(C)[C@H]3C[C@H]([N+]3(C)CCCCC3)[C@@H]4OC(C)=O)[C@@]2(C)C[C@@H]1N1CCCCC1 [Vecuronium bromide],1.05
19,COc1ccc2c(c1)c(CC(=O)O)c(C)n2C(=O)c1ccc(Cl)cc1 [Indomethacin],0.975
